# Only some compounds are listed: those with a hit (about 19% of all), similar ones and a draw of the others.
# DT40 TDP1 no CPT – qHTS for Inhibitors of human tyrosyl-DNA phosphodiesterase 1 (TDP1): qHTS in cells in absence of CPT | DT40 Tdp1-/- hTDP1 cells, no CPT, ATP luminescence, 48 h | AID 686978, 2013 | 420,000 tested, 15% active | Potency, µM (doses to about 46.2 µM), for the others: at the highest dose activity change, negative = growth inhibition, most hits filed as inhibitors; also: potency is read from the fitted curve at half-maximal effect; nearly all actives have a fitted effect of over 55% in size
#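 Seeded 400 DT40-hTDP1 cells/well (vehicle DMSO, no 20 nM CPT); pinned compounds; ≥48 hr at 37 °C; CellTiter-Glo luminescence as viability measure.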
# ELG1 repair inh – inhibitors of ELG1-dependent DNA repair in HEK293T cells. Potency, µM (doses to about 46.1 µM), for the others: at the highest dose activity change, negative = inhibition, usual class: inhibitors. HEK293T ELG1-luciferase reporter, luminescence, 16 h; DNA damage induced by 5-fluorouridine. 330,000 tested, 2.3% active; also: potency is read from the fitted curve at half-maximal effect; nearly all actives have a fitted effect of over 55% in size
#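 Step one: seed 2,000 cells per well. Step two: pin-transfer compound or DMSO alongside 5-fluorouridine. Step three: incubate 16 hr, 37 °C, 5% CO2. Step four: add ONE-Glo, wait 30 min, read luminescence.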
# TDP1 cell CPT – growth inhibition of DT40 Tdp1-/-;hTDP1 cells with camptothecin (screen for TDP1 inhibitors); chicken DT40 Tdp1-/-;hTDP1 cells + 20 nM CPT, ATP luminescence, 48 h; 420,000 tested, 12% active; Potency, µM (doses to about 46.2 µM), for inactives: at the highest dose activity change, negative = growth inhibition, actives largely listed as inhibitors; also: potency is read from the fitted curve at half-maximal effect; nearly all actives have a fitted effect of over 55% in size
#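 Cell growth measured by CellTiter-Glo luminescence after a minimum 48 h, 37 C compound exposure with 20 nM CPT in Tdp1-knockout DT40 cells stably expressing hTDP1, seeded 400/well; qHTS titration format.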
# IL1B secr inh – blocks inflammasome-driven IL-1 beta release; activity change, % at 57.5 µM; 360,000 tested, 4.7% active; THP-1 LPS/ATP IL-1B secretion, AlphaLISA, 16 h; stronger effect = lower value; in the data active = activity change below about -50%; inconclusive = mostly about -30% to -49%
#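 Secreted IL-1B measured by AlphaLISA bead assay after 16 h compound exposure of THP-1 cells; compounds (final up to 57.5 uM) added 1 h before LPS (250 ng/mL) and ATP (1.25 mM) stimulation; lower signal means less secretion.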
# HT1080 IDH1KD tx – HT-1080 IDH1 knockdown cell toxicity (counter line) | Potency, µM (highest dose often 46.1 µM), for the others: at the highest dose activity, negative = toxicity, most hits filed as cytotoxic | 360,000 tested, 2% active | HT-1080 IDH1 knockdown viability, ATP luminescence, 48 h;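 also: potency is read from the fitted curve at half-maximal effect; 0% = DMSO wells and -100% = cell-free medium wells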
#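 HT-1080-IDH1KD cells (IDH1 knocked down), 750/well in RPMI with 5% FBS, treated with compound 48 h at 37 degrees C. Viability by CellTiter-Glo luminescence, normalised to DMSO and no-cell wells; concentration-response curves classed.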
# HT1080NT lethal – kills 2HG-producing HT-1080-NT fibrosarcoma cells; HT-1080-NT fibrosarcoma viability, CellTiter-Glo ATP luminescence, 48 h; Potency, µM (series often up to 46.1 µM), for inactives: at the highest dose activity, negative = less viability, usual class: cytotoxic; 360,000 tested, 1.6% active; AID 686970;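 also: NT is the 2HG producing partner of a matched IDH1 knockdown line; potency is read from the fitted curve at half-maximal effect; 0% = DMSO-treated cells and -100% = media-only wells without cells; nearly all actives have a fitted effect of over 55% in size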
#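 Toxicity toward the 2HG-producing NT line was scored as %Activity, normalised to DMSO and no-cell wells, from CellTiter-Glo luminescence after 48 hours' treatment.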
# * marks the source's active call; other numbers are inactive results; ? = inconclusive; . = no result shown; [ ] = remark or other dose. Unless noted, calls follow the shape of the dose curve; as a rule, active = well fitted curve in the direction sought with a large enough effect; inconclusive = small, poorly fitted or top-dose-only effect, or another doubt; inactive = no such curve, though single readings can be large; an effect the other way counts as inactive or inconclusive. Unless noted, % is scaled to controls: 0 for no effect and ±100 for the full control effect.
SMILES,DT40 TDP1 no CPT,ELG1 repair inh,TDP1 cell CPT,IL1B secr inh,HT1080 IDH1KD tx,HT1080NT lethal
CC[N+](C)(C)c1ccc(/C=C/c2ccc3ccccc3n2)cc1,?,.,0.028µM*,.,.,.
Cn1c(=O)c2sccc2n2c(CCCC(=O)Nc3ccc(F)c(F)c3)nnc12,?,.,-3%,.,.,.
CC(C)c1ccc(NC(=O)COC(=O)Cn2cnc3c2c(=O)n(C)c(=O)n3C)cc1,-3%,.,-1%,13,11%,9%
CCOc1ccccc1N1CC(c2nc3ccccc3n2CCOc2ccc(OC)cc2)CC1=O (stereo not given),18µM*,.,?,.,.,.
CC(C)(C)C(=O)C(Cl)C(=O)Nc1ccccc1 (stereo not given),4.1µM*,?,5.2µM*,?,?,2%
CCOc1ccccc1-c1nnc(SCC(=O)NC2(C#N)CCCC2)o1,0%,1%,1%,0,17%,15%
COc1ccc(C(CNC(=O)CNC(=O)c2cccc(C)c2)N2CCCCC2)cc1 (stereo not given),-4%,.,-34%,-5,7%,5%
COc1cc(C(=O)N2CCCN(c3nc4cc(C)ccc4cc3C#N)CC2)cc(OC)c1OC,?,?,21µM*,36,0%,-8%
Cn1nc(C(=O)NCCc2ccc(S(N)(=O)=O)cc2)c2c1-c1ccccc1S(=O)(=O)C2,5%,-15%,1%,0,14%,4%
Cc1cc2n(n1)CCCN2C(=O)Nc1cccc(C)c1C,-10%,.,-14%,.,.,.
Cc1nn(-c2nc3ccccc3[nH]2)c(=O)c2ccccc12,2.1µM*,?,1.8µM*,-16,1.5µM*,1.5µM*
Oc1ccccc1C1=Nc2ccccc2N=C(c2cccs2)C1,-8%,0%,-11%,-7,?,-22%
O=[N+]([O-])c1cc(S(=O)(=O)Oc2ccccc2)ccc1Cl,0.58µM*,.,0.58µM*,-101*,18µM*,15µM*
CCCCc1oc2ccccc2c1C(=O)c1cc(I)c(N(CC)CCOCC)c(I)c1,4.5µM*,.,7.1µM*,.,.,.
CC(=O)Nc1ccc(S(=O)(=O)Oc2ccc(/C=N/NC(=O)c3ccc(Cl)cc3)cc2)cc1,16µM*,?,21µM*,-3,-15%,?
Cc1ccc(/C=N/OC(=O)c2nn(C)cc2Cl)cc1,-9%,?,4%,10,10%,13%
CCOC(=O)C(=O)NN=C(c1ccccc1)c1ccccc1,-10%,-13%,-12%,7,13%,6%
Cc1nc2c(OCc3ccc(C#N)cc3)cccn2c1N(C)Cc1cccs1,?,.,?,?,-23%,-27%
CC1(C(=O)NS(=O)(=O)C2CC2)CCN(C(=O)c2cc(F)cc(F)c2)C1 (stereo not given),8%,.,6%,12,4%,23%
Cc1ccc(Cn2ncc3c(N4CCN(c5ccc(C)cc5)CC4)ncnc32)cc1,?,-20%,-25%,35,-15%,6%
COc1cc(OC)c(OC)cc1CNC(=O)c1cc(S(=O)(=O)N(C)c2ccccc2OC)ccc1C,?,.,?,-2,-10%,-6%[9.24 µM]
Clc1ncnc2scc(C3COc4ccccc4O3)c12 (stereo not given),16µM*,?,?,-55*,-17%,-12%
CCOC(=O)Nc1ccc2c3c(cccc13)-c1ccccc1-2,21µM*,.,18µM*,25,?,?
CN1C(=O)CON=C1c1cccc2ccccc12,-3%,.,-2%,0,?,10%
CCOC(=O)CN1C2=NCCN2c2ccccc21,-7%,10%,5%,18,3%,7%
SMILES,DT40 TDP1 no CPT,ELG1 repair inh,TDP1 cell CPT,IL1B secr inh,HT1080 IDH1KD tx,HT1080NT lethal
C=CC[C@@H](CC(=O)N[C@@H](CO)Cc1ccccc1)C(=O)N[C@@H](COC(=O)[C@@H](CC=C)Cc1ccc(F)cc1)Cc1ccccc1,?,16%,-19%,-2,1%,-9%
Cc1ccc(/C(N)=N/OC(=O)c2cccs2)cc1,21µM*,?,23µM*,-4,-9%,-1%
Cc1cc(OCc2cc(C(=O)N(C)C3CCOC3)no2)cc(C)c1Cl (stereo not given),16µM*,?,16µM*,-18,-19%,-5%
O=C(COC(=O)c1cccc([N+](=O)[O-])c1)c1ccc(OCc2ccccc2)cc1,13µM*,?,?,-12,21%,16%
CCOC(=O)[C@]12CCC=C1N(Cc1ccccc1)C(=O)[C@H](CC(=O)N1CCCCC1)C2,?,.,21µM*,7,13%,16%
COc1cccc(OCc2cc(C(=O)N(C)Cc3nc(C)cs3)no2)c1,?,?,?,-2,13%,11%
CCNC(=O)C1CCN(S(=O)(=O)c2ccc3c(c2)CCCN3C(C)=O)CC1,0%,.,-3%,.,.,.
O=C(Nc1cccc(C(F)(F)F)c1)c1csc([C@@H]2O[C@H](CO)[C@@H](O)[C@H]2O)n1,?,.,?,8,-2%,6%
O=C(CCN1CCN(Cc2ccccc2)CC1)Nc1ccc(OCc2ccccc2)cc1,15µM*,?,?,0,-20%,-13%
